Experiments:
Settings in all cases: concentration: 1 μM,replicates: in singlicate; n = 1
[1] = tested on: T1, MEK5
T1 construct: gene MAP2K5

[2] = tested on: T2, MEK6
T2 construct: gene MAP2K6

[3] = tested on: MELK
[4] = tested on: MERTK
[5] = tested on: MET
[6] = tested on: T3, MINK
T3 construct: gene MINK1

[7] = tested on: MKK7
[8] = tested on: MKNK1
[9] = tested on: MKNK2
[10] = tested on: T4, MLCK
T4 construct: gene MYLK3
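Also: KINOMEscan kinase panel screen.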

SMILES | %Inh [1] | %Inh [2] | %Inh [3] | %Inh [4] | %Inh [5] | %Inh [6] | %Inh [7] | %Inh [8] | %Inh [9] | %Inh [10]
Nc1nc(Nc2ccccc2)cc(-c2ccc3c(N)n[nH]c3c2)n1 [GSK2225749] | 28% | 0% | 58% | 26% | 0% | 47% | 0% | 9% | 56% | 18%
O=C(NCCNc1ccnc(NCc2ccc(F)cc2)n1)c1cc2ccccc2s1 [GSK1379944] | 6% | 0% | 0% | 34% | 12% | 0% | 26% | 8% | 12% | 0%
Cc1ccc(-n2nc(C(C)(C)C)cc2NC(=O)Nc2ccc(OCCN3CCOCC3)c3ccccc23)cc1 [GW839464] | 11% | 0% | 7% | – | 9% | 84% | 0% | 14% | 0% | 0%
CC(C)Nc1cc(-c2ccc3c(N)n[nH]c3c2)nc(N)n1 [GSK2221681] | 33% | 0% | 38% | 35% | 0% | 9% | 0% | 31% | 66% | 51%
Cl.Cl.Nc1nc(-c2ccc3c(N)n[nH]c3c2)cc(N2CCCC(NC(=O)c3ccccc3)C2)n1 (centres unmarked) [GSK2286775] | 9% | 22% | 0% | 0% | 0% | 17% | 0% | 12% | 27% | 0%
CN(C)CCOc1ccc(-c2cc(-c3c[nH]nc3-c3ccccn3)ccn2)cc1 [GW835314] | 30% | 0% | 11% | 0% | 2% | 89% | 13% | 0% | 13% | 0%
CNC(=O)c1ccccc1Sc1ccc2c(/C=C/c3ccccn3)n[nH]c2c1 | 77% | 29% | 0% | 19% | 12% | 57% | 0% | 0% | 0% | –
CN(C)CC(O)COc1ccc(Nc2nccc(-c3cnn4nc(N5CCOCC5)ccc34)n2)cc1 (centres unmarked) [GW767488] | 56% | 47% | 65% | 32% | 0% | 55% | 0% | 41% | 83% | 0%
Cl.Cl.NC[C@H](Cc1ccc(C(F)(F)F)cc1)NC(=O)c1cc(Br)c(-c2ccnc3[nH]ccc23)s1 [GSK1487252] | 3% | 0% | 76% | 59% | 2% | 27% | 0% | 0% | 19% | 63%
Cl.Cl.NC[C@H](CC1CCCCC1)NC(=O)c1cc(Br)c(-c2ccnc3[nH]ccc23)s1 [GSK1581427] | 15% | 0% | 76% | 47% | 0% | 24% | 0% | 13% | 88% | 39%
Cc1cc2cn[nH]c2cc1-c1cccc2c(N)c(C(N)=O)nnc12 | 43% | 4% | 5% | 0% | 7% | 55% | 27% | 11% | 23% | 0%
NC(=O)c1cc(-c2ccccc2)cc2c(C3CCNCC3)c[nH]c12 [GSK301362] | 16% | 0% | 0% | 38% | 9% | 56% | 18% | 0% | 13% | 0%
C[C@@H]1CCN(C(=O)CC#N)C[C@@H]1N(C)c1ncnc2[nH]ccc12 | 0% | 0% | 23% | 0% | 0% | 0% | 0% | 0% | 0% | 0%

Source: PMC5540273 (PLoS ONE, 2017)
